Assay outcomes (PubChem BioAssay)
SNCA viab count: cell viability loss counter-screen; HEK-293-SNCA-luc viability, GF-AFC fluorescence, 24 h; AID 1671193; 150,000 tested, 0.12% active; Potency, µM (highest dose often 57.1 µM), hits mostly cytotoxic; also: nearly all actives have a fitted effect of over 30% in size
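HEK-293-SNCA-luc cells (1500/well) plated 24 h, then exposed 24 h to a dilution series; GF-AFC added 30 min at 37C, fluorescence 405/540 nm; normalised to medium-only and DMSO wells, Hill fit.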
SNCA expr inh: inhibitors of alpha-synuclein (SNCA) gene expression | HEK-293 SNCA-luciferase knock-in, luminescence, 24 h | Potency, µM (series often up to 57.2 µM), hits mostly inhibitors | 140,000 tested, 0.17% active; also: nearly all actives have a fitted effect of over 45% in size
GPT2 inh: inhibitors of human GPT2 alanine aminotransferase. Q8TD30. Recombinant GPT2, coupled pyruvate oxidase/HRP Amplex Red fluorescence. Potency, µM (titrated, usually from 57.7 µM), usual class: inhibitors. 100,000 tested, 0.25% active; also: nearly all actives have a fitted effect of over 60% in size
Target sequence (Q8TD30 whole entry, looked up): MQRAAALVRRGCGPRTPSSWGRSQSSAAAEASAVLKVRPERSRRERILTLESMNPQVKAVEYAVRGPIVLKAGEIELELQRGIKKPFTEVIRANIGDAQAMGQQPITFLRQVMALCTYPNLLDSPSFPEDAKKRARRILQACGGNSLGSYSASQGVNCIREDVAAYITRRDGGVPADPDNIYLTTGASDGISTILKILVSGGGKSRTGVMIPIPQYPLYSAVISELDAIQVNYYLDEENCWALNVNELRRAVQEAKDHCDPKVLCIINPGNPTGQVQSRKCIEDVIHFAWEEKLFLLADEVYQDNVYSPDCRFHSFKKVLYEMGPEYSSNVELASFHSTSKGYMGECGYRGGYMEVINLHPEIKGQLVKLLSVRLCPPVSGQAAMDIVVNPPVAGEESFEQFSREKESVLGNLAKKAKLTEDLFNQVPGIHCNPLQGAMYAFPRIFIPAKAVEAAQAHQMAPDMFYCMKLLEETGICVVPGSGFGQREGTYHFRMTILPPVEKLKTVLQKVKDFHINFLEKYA
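Recombinant GPT2 (10ng/uL) with 250uM a-KG and 2mM L-alanine, 30 min at room temperature, in HEPES pH 7.5 buffer. Pyruvate detected by pyruvate oxidase/HRP/Amplex Red fluorescence after 30 min in the dark; AOA (50uM) as positive control.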
Each line names hits and unclear results; the compound was inactive in the other large screens; ! = repeats disagree. Hits are enriched below; roughly 0.36% of the tested compounds scored in any of these assays. Calls follow the shape of the dose curve; as a rule, active = well fitted curve in the direction sought with a large enough effect; inconclusive = small, poorly fitted or top-dose-only effect, or another doubt; inactive = no such curve, though single readings can be large; an effect the other way counts as inactive or inconclusive.

O=C(NCCCc1ccccc1)[C@@H]1CCCN1c1nccc(Nc2ccccc2Cl)n1	none
CCN(CC)C(=O)[C@@H](C)C1CC[C@@]2(C)Cc3sc(Nc4c(Cl)cccc4Cl)nc3[C@@H](C)[C@@H]2[C@H]1O (stereo not given in full)	SNCA expr inh inconclusive, GPT2 inh inconclusive
CN(Cc1ccc(N2CCCCC2)cc1)C(=O)CCC[C@H]1NC[C@@H]2C[C@H]1CN(Cc1ccccc1)C2	SNCA viab count 22.4µM, SNCA expr inh inconclusive
CC(C)CNC(=O)c1ccc2nnc(Cc3ccc(Cl)cc3)n2c1	none
Cc1cccc(Nc2nc(-c3ccncc3)cs2)c1	none
O=C(c1ccc(Cl)cc1)N1CCC(N2CCCC2)CC1	none
Cc1ccc2nc(-c3ccc(NC(=O)C(F)(F)F)cc3)sc2c1	SNCA expr inh inconclusive (no result: GPT2 inh)
O=C(Nc1ccccc1)N1CCC(CCc2nc(C3CCOCC3)no2)CC1	SNCA expr inh inconclusive
C#CCN[C@H]1C[C@@H]2c3[nH]c4ccccc4c3C[C@@H](C(=O)OC)N2[C@H](c2ccc(F)cc2)C1	SNCA viab count inconclusive, SNCA expr inh inconclusive
COc1ccccc1-c1ccc(CN2CCCCC2C(=O)N2CCN(Cc3ccccc3)CC2)cc1 (stereo not given)	none
CN(C)c1ccc(/C=C/c2noc(-c3ccccc3O)n2)cc1	none (no result: GPT2 inh)
O=C(NCc1ccc(F)cc1)c1cn2cc(-c3ccc(C(F)(F)F)cc3)sc2n1	SNCA viab count inconclusive, GPT2 inh inconclusive
COc1ccc(S(=O)(=O)Nc2cccnc2Nc2ccc(O)cc2)cc1	SNCA viab count inconclusive, GPT2 inh 21.7µM!
CC[n+]1c(/C=C/C=C2/N(C)c3ccccc3C2(C)C)sc2ccccc21	SNCA viab count 10µM, SNCA expr inh inconclusive
CNCCC(Oc1ccccc1C)c1ccccc1 (stereo not given)	none
COc1ccc(NC(=O)Nc2cccc(-c3ccc(N4CCOCC4)nn3)c2)cc1	none
CNC(=O)c1ccccc1Nc1nc(Nc2ccc(N3CCNCC3)cc2)ncc1Cl	none (no result: SNCA expr inh)
O=C(c1ccc(Nc2nccc(-c3cc4ccccc4s3)n2)cc1)N1CCC(N2CCCC2)CC1	SNCA viab count 29.9µM!, SNCA expr inh inconclusive, GPT2 inh inconclusive
CNC(=O)c1ccccc1Nc1cc(Nc2ccc(N3CCOCC3)cc2OC)ncc1C(F)(F)F	GPT2 inh 22µM (no result: SNCA expr inh)
COc1ccccc1-c1cccc(C(=O)N2CCN(C(=O)c3ccccc3Cl)CC2)c1	SNCA viab count inconclusive
CCOc1ccc(NC(=O)NCCCN2CCN(c3ccc(OC)cc3)CC2)cc1	none (no result: GPT2 inh)
CNC(=O)C1CCCN(Cc2cccc(-c3ccc(F)cc3F)c2)C1 (stereo not given)	none
COc1ccccc1Nc1ccnc(N2CCC(NC(=O)Cc3cccc(Cl)c3)CC2)n1	none
O=C(NCC(=O)N1CCC(Cc2ccccc2)CC1)c1ccc(-c2cnc3ccccc3c2)cc1	SNCA expr inh inconclusive
Cn1ncc2c(C(=O)NCc3cccc(C(F)(F)F)c3)cc(-c3ccsc3)nc21	SNCA expr inh inconclusive
C=C1C(=O)OC2/C=C(\CO)CC/C=C(\C=O)C(O)C(OC(=O)C(C)CC)C12 (stereo not given)	SNCA viab count inconclusive (no result: SNCA expr inh)
CN(Cc1cccnc1)C(=O)CCC[C@H]1NC[C@@H]2C[C@H]1CN(Cc1ccccc1)C2	none
O=C(Nc1cccc2ccccc12)O[C@@H]1CO[C@H]2[C@@H]1OC[C@@H]2NC(=S)Nc1ccc(Cl)cc1	SNCA expr inh inconclusive
CCOc1ccc(S(=O)(=O)Nc2nc3ccccc3nc2Nc2ccc(OC)cc2)cc1	none (no result: GPT2 inh)
CNC(=O)CCc1ccc2c(c1)CN(C(C)=O)CCO2	none
CCOC(=O)C1CCCN(C(=O)c2nc3sccn3c2-c2ccccc2)C1 (stereo not given)	none
C=C1C(=O)O[C@@H]2[C@H]1CC(=O)[C@H](C)[C@@](O)(C(=O)/C=C/C)[C@H]2OC(=O)C(C)CC (stereo not given in full)	SNCA viab count 9.27µM (no result: SNCA expr inh)
O=[S+]([O-])(c1ccccc1)N1CCNc2cnc(Nc3cccc(F)c3)nc2C1	SNCA viab count inconclusive
C=CCN1CCc2c(cc(O)c(O)c2Cl)C(c2ccccc2)C1 (stereo not given)	GPT2 inh inconclusive
CC1CCN(CCNC(=O)c2ccc(Cn3c(SCc4ccccc4)nc4cccnc43)cc2)CC1	SNCA viab count 10µM (no result: GPT2 inh)
O=C(c1ccccc1)N1CCN(Cc2ccccc2-c2cccnc2)CC1	none
C[C@@H]1CC[C@@]2(OC1)O[C@H]1C[C@H]3[C@@H]4CC[C@H]5C[C@@H](O)CC[C@]5(C)[C@H]4CC(=O)[C@]3(C)[C@H]1[C@@H]2C	GPT2 inh 2.2µM
C[C@H](C(=O)N1CCCC1)C1CC[C@@]2(C)Cc3sc(-c4ccccc4)nc3[C@@H](C)[C@@H]2[C@H]1O (stereo not given in full)	SNCA expr inh 4.47µM
COc1ccc(NC(=O)Nc2cccc(-c3ccc(N4CCOCC4)nn3)c2)cc1F	SNCA expr inh 20µM
O=C(Nc1ccccc1Cl)C1CCCN(Cc2cccc(-c3ccc(F)cc3F)c2)C1 (stereo not given)	none
Nc1ccc2nc(-c3ccc(O)cc3)sc2c1	SNCA expr inh 1.3µM (no result: GPT2 inh)
Cc1cccc(-c2nc3ccc(C(=O)NCc4cccnc4)cc3o2)n1	none
COC(=O)[C@]12CCC(C)(C)C[C@@H]1[C@@H]1C(=O)C=C3[C@@]4(C)C=C(C#N)C(=O)C(C)(C)[C@@H]4CC[C@@]3(C)[C@]1(C)CC2	SNCA viab count 14µM, SNCA expr inh 8.6µM
CNC(=O)CCn1ncc2cc(OCc3ccccc3-c3ccc(OC)cc3C)ccc21	none
O=C(Nc1nc2ccc(F)cc2s1)c1nc(S(=O)(=O)Cc2ccccc2)ncc1Cl	SNCA viab count 31.6µM, SNCA expr inh inconclusive (no result: GPT2 inh)
Cc1ccc2nc(SCc3nc(-c4ccc(Cl)cc4)no3)[nH]c2c1	SNCA expr inh 22.4µM (no result: GPT2 inh)
COc1cc(Br)c(Nc2nc(-c3c(C)nc4ncccn34)cs2)c(Br)c1	SNCA viab count 6µM (no result: SNCA expr inh)
CCN1CCN(Cc2ccc(NC(=O)c3ccc(C)c(NC(=O)c4cncc(-c5cccs5)c4)c3)cc2C(F)(F)F)CC1	SNCA viab count inconclusive (no result: SNCA expr inh)
C(#Cc1nc2ncccc2nc1OCCN1CCCC1)c1ccccc1	SNCA viab count 15µM (no result: SNCA expr inh)
CN(Cc1cccnc1)c1ccc2ncc(Nc3ccc(C(F)(F)F)cc3)n2n1	SNCA expr inh inconclusive
CNCC[C@H](Oc1cccc2ccccc12)c1cccs1	GPT2 inh 9.68µM!
C[C@H]1CC[C@@]2(OC1)O[C@H]1CC3C4CC[C@H]5C[C@@H](O)CC[C@]5(C)C4=CC(=O)[C@]3(C)[C@H]1[C@@H]2C (stereo not given in full)	none (no result: SNCA expr inh)
NC(=O)c1c(OCc2c(F)cc(Br)cc2F)nsc1NC(=O)NCCCCN1CCCC1	SNCA viab count inconclusive, SNCA expr inh 6.1µM
c1cc(-c2cnn3cc(-c4ccc(N5CCNCC5)cc4)cnc23)c2cccnc2c1	SNCA viab count 24µM (no result: SNCA expr inh)
Oc1ccccc1-c1nc(/C=C/c2ccccc2Cl)no1	SNCA expr inh 4.47µM (no result: GPT2 inh)
Cn1c(=O)n(-c2ccc3c(c2)OCO3)c2nc(-c3ccc(Cl)cc3)nc(C(N)=O)c21	SNCA expr inh 32µM (no result: GPT2 inh)
O=C1c2cnc(-c3cccc(CO)c3)nc2OCCN1Cc1ccccc1	none
O=C(CCc1ccc(O)cc1)c1c(O)cc(O)cc1O	GPT2 inh 6.9µM!
Cc1cccc(-c2cccc(CN3CCC(NC(=O)c4ccccc4)CC3)c2)c1	none
O=C(NCc1cccs1)C1CCCN(Cc2cccc(-c3cccs3)c2)C1 (stereo not given)	SNCA expr inh inconclusive
